# Experimental data as given in the supplement of paper PMC8728848.
# The sample as a whole holds a higher share of the strongest signals than the screen did.
# B1: CBP21 (Serratia marcescens), O83009 (protein)
# chain: MNKTSRTLLSLGLLSAAMFGVSQQANAHGYVESPASRAYQCKLQLNTQCGSVQAEPQSVEGLKGFPQAGPADGHIASADKSTFFELDQQTPTRWNKLNLKTGPNSFTWKLTARHSTTSWRYFITKPNWDASQPLTRASFDLTPFCQFNDGGAIPAAQVTHQCNIPADRSGSHVILAVWDIADTANAFYQAIDVNLSK
# Legend:
# Test in all cases: glycan array binding signal (z-score within array); higher = stronger binding
# Conditions in all cases: glycan notation: IUPAC condensed, linker removed; mutation: Y54A
# [1] = molecular target: Fuc(a1-2)Gal(b1-4)GlcNAc(b1-2)Man
# How it was run: (§1)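 From the Consortium for Functional Glycomics database, 3228 arrays were curated, keeping only those whose protein sequence was available. Binding is given as a within-array Z-score averaged across arrays sharing a protein sequence and across linkers. Negative Z-scores can be read as non-binding.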
# [2] = molecular target: Fuc(a1-2)Gal(b1-4)GlcNAc(b1-3)Gal(b1-4)GlcNAc(b1-2)Man(a1-3)[Fuc(a1-2)Gal(b1-4)GlcNAc(b1-3)Gal(b1-4)GlcNAc(b1-2)Man(a1-6)]Man(b1-4)GlcNAc(b1-4)GlcNAc
# How it was run: as §1
# [3] = molecular target: Fuc(a1-2)Gal6S(b1-3)GlcNAc
# How it was run: as §1
# [4] = molecular target: Fuc(a1-2)[Gal(a1-3)]Gal(b1-3)GlcNAc(b1-6)GalNAc
# How it was run: as §1
# [5] = molecular target: Fuc(a1-2)[GalNAc(a1-3)]Gal(b1-3)GalNAc(b1-3)Gal(a1-4)Gal(b1-4)Glc
# How it was run: as §1
# [6] = molecular target: Fuc(b1-3)GlcNAc
# How it was run: as §1
# [7] = molecular target: Gal(a1-3)Gal(b1-4)GlcNAc(b1-2)Man(a1-3)[Gal(a1-3)Gal(b1-4)GlcNAc(b1-2)Man(a1-6)]Man(b1-4)GlcNAc(b1-4)GlcNAc
# How it was run: as §1
# [8] = molecular target: Gal(a1-3)Gal(b1-4)GlcNAc(b1-6)GalNAc
# How it was run: as §1
# [9] = molecular target: Gal(b1-3)Gal
# How it was run: as §1
# [10] = molecular target: Gal(b1-3)GlcNAc(b1-3)Gal(b1-3)GlcNAc
# How it was run: as §1
# [11] = molecular target: Gal(b1-3)GlcNAc(b1-3)Gal(b1-4)Glc
# How it was run: as §1
# [12] = molecular target: Gal(b1-3)[Fuc(a1-4)]GlcNAc(b1-2)Man
# How it was run: as §1
# [13] = molecular target: Gal(b1-3)[Fuc(a1-4)]GlcNAc(b1-2)Man(a1-3)[Gal(b1-3)[Fuc(a1-4)]GlcNAc(b1-2)Man(a1-6)]Man(b1-4)GlcNAc(b1-4)[Fuc(a1-6)]GlcNAc
# How it was run: as §1
# [14] = molecular target: Gal(b1-4)GlcNAc(b1-2)[Gal(b1-4)GlcNAc(b1-4)]Man(a1-3)[Gal(b1-4)GlcNAc(b1-2)[Gal(b1-4)GlcNAc(b1-6)]Man(a1-6)]Man(b1-4)GlcNAc(b1-4)GlcNAc
# How it was run: as §1
# [15] = molecular target: Gal(b1-4)GlcNAc(b1-3)Gal(b1-4)GlcNAc(b1-3)Gal(b1-4)GlcNAc(b1-3)Gal(b1-4)GlcNAc(b1-2)Man(a1-3)[Gal(b1-4)GlcNAc(b1-3)Gal(b1-4)GlcNAc(b1-3)Gal(b1-4)GlcNAc(b1-3)Gal(b1-4)GlcNAc(b1-2)Man(a1-6)]Man(b1-4)GlcNAc(b1-4)GlcNAc
# How it was run: as §1
# [16] = molecular target: Gal(b1-4)GlcNAc(b1-3)Gal(b1-4)GlcNAc(b1-3)Gal(b1-4)GlcNAc(b1-3)Gal(b1-4)GlcNAc(b1-3)Gal(b1-4)GlcNAc(b1-2)Man(a1-3)[Gal(b1-4)GlcNAc(b1-3)Gal(b1-4)GlcNAc(b1-3)Gal(b1-4)GlcNAc(b1-3)Gal(b1-4)GlcNAc(b1-3)Gal(b1-4)GlcNAc(b1-2)Man(a1-6)]Man(b1-4)GlcNAc(b1-4)[Fuc(a1-6)]GlcNAc
# How it was run: as §1
# [17] = molecular target: Gal(b1-4)GlcNAc(b1-3)Gal(b1-4)GlcNAc(b1-3)Gal(b1-4)GlcNAc(b1-3)Gal(b1-4)GlcNAc(b1-3)Gal(b1-4)GlcNAc(b1-2)[Gal(b1-4)GlcNAc(b1-3)Gal(b1-4)GlcNAc(b1-3)Gal(b1-4)GlcNAc(b1-3)Gal(b1-4)GlcNAc(b1-3)Gal(b1-4)GlcNAc(b1-6)]Man(a1-6)[Gal(b1-4)GlcNAc(b1-3)Gal(b1-4)GlcNAc(b1-3)Gal(b1-4)GlcNAc(b1-3)Gal(b1-4)GlcNAc(b1-3)Gal(b1-4)GlcNAc(b1-2)Man(a1-3)]Man(b1-4)GlcNAc(b1-4)[Fuc(a1-6)]GlcNAc
# How it was run: as §1
# [18] = molecular target: Gal(b1-4)GlcNAc(b1-3)Gal(b1-4)GlcNAc(b1-3)[Gal(b1-4)GlcNAc(b1-3)Gal(b1-4)GlcNAc(b1-6)]GalNAc
# How it was run: as §1
# [19] = molecular target: Gal(b1-6)Gal
# How it was run: as §1
# [20] = molecular target: Gal3S(b1-4)[Fuc(a1-3)]GlcNAc6S
# How it was run: as §1
# [21] = molecular target: Gal3S6S(b1-4)GlcNAc6S
# How it was run: as §1
# [22] = molecular target: Gal4S6S(b1-4)GlcNAc
# How it was run: as §1
# [23] = molecular target: Gal6S(b1-4)GlcNAc
# How it was run: as §1
# [24] = molecular target: GalNAc(b1-3)Gal(a1-4)Gal(b1-4)GlcNAc(b1-3)Gal(b1-4)Glc
# How it was run: as §1
# [25] = molecular target: GalNAc(b1-3)GalNAc
# How it was run: as §1
# [26] = molecular target: GalNAc3S(b1-4)[Fuc(a1-3)]GlcNAc
# How it was run: as §1
# [27] = molecular target: GlcA3S(b1-3)Gal(b1-4)GlcNAc(b1-3)Gal(b1-4)Glc
# How it was run: as §1
# [28] = molecular target: GlcNAc(b1-2)Gal(b1-3)GalNAc
# How it was run: as §1
# [29] = molecular target: Man(a1-3)[Man(a1-6)]Man(a1-6)[Man(a1-2)Man(a1-3)]Man(b1-4)GlcNAc(b1-4)GlcNAc
# How it was run: as §1
# [30] = molecular target: Neu5Ac(a2-3)Gal(b1-3)GalNAc6S
# How it was run: as §1
# [31] = molecular target: Neu5Ac(a2-3)Gal(b1-3)GlcNAc(b1-2)Man(a1-3)[Neu5Ac(a2-3)Gal(b1-3)GlcNAc(b1-2)Man(a1-6)]Man(b1-4)GlcNAc(b1-4)GlcNAc
# How it was run: as §1
# [32] = molecular target: Neu5Ac(a2-3)Gal(b1-3)GlcNAc(b1-2)[Neu5Ac(a2-3)Gal(b1-3)GlcNAc(b1-4)]Man(a1-6)[Neu5Ac(a2-3)Gal(b1-3)GlcNAc(b1-2)Man(a1-3)]Man(b1-4)GlcNAc(b1-4)GlcNAc
# How it was run: as §1
# [33] = molecular target: Neu5Ac(a2-3)Gal(b1-3)GlcNAc6S
# How it was run: as §1
# [34] = molecular target: Neu5Ac(a2-3)Gal(b1-3)[Neu5Ac(a2-6)]GalNAc
# How it was run: as §1
# [35] = molecular target: Neu5Ac(a2-3)Gal(b1-4)GlcNAc(b1-2)Man(a1-3)[Neu5Ac(a2-3)Gal(b1-4)GlcNAc(b1-2)Man(a1-6)]Man(b1-4)GlcNAc(b1-4)GlcNAc
# How it was run: as §1
# [36] = molecular target: Neu5Ac(a2-3)Gal(b1-4)GlcNAc(b1-3)GalNAc
# How it was run: as §1
# [37] = molecular target: Neu5Ac(a2-3)Gal(b1-4)[Fuc(a1-3)]GlcNAc(b1-3)GalNAc
# How it was run: as §1
# [38] = molecular target: Neu5Ac(a2-3)Gal6S(b1-4)GlcNAc
# How it was run: as §1
# [39] = molecular target: Neu5Ac(a2-6)Gal(b1-4)Glc
# How it was run: as §1
# [40] = molecular target: Neu5Ac(a2-6)Gal(b1-4)GlcNAc(b1-2)Man(a1-3)[GlcNAc(b1-4)][Neu5Ac(a2-6)Gal(b1-4)GlcNAc(b1-2)Man(a1-6)]Man(b1-4)GlcNAc(b1-4)GlcNAc
# How it was run: as §1
# [41] = molecular target: Neu5Ac(a2-6)Gal(b1-4)GlcNAc(b1-2)[Neu5Ac(a2-6)Gal(b1-4)GlcNAc(b1-4)]Man(a1-3)[GlcNAc(b1-4)][Neu5Ac(a2-6)Gal(b1-4)GlcNAc(b1-2)[Neu5Ac(a2-6)Gal(b1-4)GlcNAc(b1-6)]Man(a1-6)]Man(b1-4)GlcNAc(b1-4)GlcNAc
# How it was run: as §1
# [42] = molecular target: Neu5Ac(a2-6)Gal(b1-4)GlcNAc(b1-3)Gal(b1-4)GlcNAc(b1-3)Gal(b1-4)GlcNAc
# How it was run: as §1
# [43] = molecular target: Neu5Ac(a2-6)Gal(b1-4)GlcNAc(b1-3)Gal(b1-4)[Fuc(a1-3)]GlcNAc(b1-3)Gal(b1-4)[Fuc(a1-3)]GlcNAc
# How it was run: as §1
# [44] = molecular target: Neu5Ac(a2-6)Gal(b1-4)GlcNAc(b1-6)[Gal(b1-3)]GalNAc
# How it was run: as §1
# [45] = molecular target: Neu5Ac(a2-6)Gal(b1-4)GlcNAc6S
# How it was run: as §1
# [46] = molecular target: Neu5Ac(a2-8)Neu5Ac(a2-8)Neu5Ac(a2-3)Gal(b1-4)Glc
# How it was run: as §1
# [47] = molecular target: Neu5Ac(a2-8)Neu5Gc(a2-3)Gal(b1-4)GlcNAc
# How it was run: as §1
# [48] = molecular target: Neu5Ac(b2-6)GalNAc
# How it was run: as §1
# [49] = molecular target: Neu5Gc(a2-3)Gal(b1-4)GlcNAc(b1-3)Gal(b1-4)GlcNAc(b1-2)Man(a1-3)[Neu5Gc(a2-3)Gal(b1-4)GlcNAc(b1-3)Gal(b1-4)GlcNAc(b1-2)Man(a1-6)]Man(b1-4)GlcNAc(b1-4)GlcNAc
# How it was run: as §1
# [50] = molecular target: Neu5Gc(b2-6)Gal(b1-4)GlcNAc
# How it was run: as §1
binder,measurement,setting,value
B1,glycan array binding signal (z-score),[1],-0.872
same,glycan array binding signal (z-score),[2],2.34
same,glycan array binding signal (z-score),[3],4.33
same,glycan array binding signal (z-score),[4],-0.403
same,glycan array binding signal (z-score),[5],-0.164
same,glycan array binding signal (z-score),[6],-0.276
same,glycan array binding signal (z-score),[7],-0.395
same,glycan array binding signal (z-score),[8],1.24
same,glycan array binding signal (z-score),[9],-0.635
same,glycan array binding signal (z-score),[10],0.339
same,glycan array binding signal (z-score),[11],1.22
same,glycan array binding signal (z-score),[12],0.608
same,glycan array binding signal (z-score),[13],0.588
same,glycan array binding signal (z-score),[14],0.113
same,glycan array binding signal (z-score),[15],0.181
same,glycan array binding signal (z-score),[16],5.09
same,glycan array binding signal (z-score),[17],1.3
same,glycan array binding signal (z-score),[18],-0.31
same,glycan array binding signal (z-score),[19],-0.809
same,glycan array binding signal (z-score),[20],-0.109
same,glycan array binding signal (z-score),[21],4.88
same,glycan array binding signal (z-score),[22],0.517
same,glycan array binding signal (z-score),[23],4.2
same,glycan array binding signal (z-score),[24],-0.857
same,glycan array binding signal (z-score),[25],-0.995
same,glycan array binding signal (z-score),[26],0.039
same,glycan array binding signal (z-score),[27],-0.278
same,glycan array binding signal (z-score),[28],-0.7
same,glycan array binding signal (z-score),[29],0.228
same,glycan array binding signal (z-score),[30],5.86
same,glycan array binding signal (z-score),[31],-0.307
same,glycan array binding signal (z-score),[32],5.4
same,glycan array binding signal (z-score),[33],-0.121
same,glycan array binding signal (z-score),[34],3.97
same,glycan array binding signal (z-score),[35],-0.458
same,glycan array binding signal (z-score),[36],3.83
same,glycan array binding signal (z-score),[37],0.503
same,glycan array binding signal (z-score),[38],4.07
same,glycan array binding signal (z-score),[39],-0.381
same,glycan array binding signal (z-score),[40],-0.098
same,glycan array binding signal (z-score),[41],0.142
same,glycan array binding signal (z-score),[42],-0.314
same,glycan array binding signal (z-score),[43],4.6
same,glycan array binding signal (z-score),[44],0.13
same,glycan array binding signal (z-score),[45],3.37
same,glycan array binding signal (z-score),[46],0.027
same,glycan array binding signal (z-score),[47],-0.455
same,glycan array binding signal (z-score),[48],-0.919
same,glycan array binding signal (z-score),[49],2.24
same,glycan array binding signal (z-score),[50],-0.206
